Measured values from PubChem BioAssay AID1159580 (chemical genetic matrix, 2015).
“And” between values parts separate entries of the source, which are not always exact repeats. Identical values can stand only once. The whole screen tested about 5,500 compounds, of which about 2,000 (36%) were called active. Roughly 18% stayed inconclusive and do not appear here. Rule as the data show it: active = normalized growth mostly below about 0.91 (no sharp cut-off); inconclusive = no clear call, values can overlap the other calls; inactive = mostly above about 0.92. The list shows a part of the results.

Assay: chemical genetic growth profiling, strain panel (AID 1159580);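 also: tested at 20 µM; growth read once vehicle control cultures reached saturation at 30 °C; 1 = growth at the plate median or of vehicle wells; lower values mean less growth of the strain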
Conditions: S. cerevisiae deletion strains, growth OD

Measured: normalized growth

CC(C)(O)CC[C@@H](O)[C@](C)(O)C1CC[C@@]2(O)C3=CC(=O)C4C[C@@H](O)[C@@H](O)C[C@]4(C)C3CC[C@]12C (stereo not given in full)
active: locus YLR262C, strain YPT6 (second series), stronger effect = lower value 1.16 [resistant]
inactive: locus YAL013W, strain DEP1, stronger effect = lower value 1.04 | locus YAL021C, strain ccr4, stronger effect = lower value 0.991 | locus YAL026C, strain drs2, stronger effect = lower value 1 | locus YAL030W, strain snc1, stronger effect = lower value 0.999 | locus YBL061C, strain skt5, stronger effect = lower value 1 | locus YBR009C, strain hhf1, stronger effect = lower value 1.01 | locus YBR021W, strain FUR4, stronger effect = lower value 0.984 | locus YBR023C, strain chs3, stronger effect = lower value 0.996 | locus YBR171W, strain sec66, stronger effect = lower value 0.99 | locus YBR229C, strain ROT2, stronger effect = lower value 1 | locus YBR231C, strain swc5, stronger effect = lower value 0.993 | locus YBR279W, strain paf1, stronger effect = lower value 1.01 | locus YCL011C, strain gbp2, stronger effect = lower value 1.01 | locus YCL016C, strain dcc1, stronger effect = lower value 0.995 | locus YCL029C, strain bik1, stronger effect = lower value 1 | locus YCL061C, strain MRC1, stronger effect = lower value 1 | locus YCL069W, strain vba3, stronger effect = lower value 1.03 | locus YCR088W, strain abp1, stronger effect = lower value 0.999 | locus YDL005C, strain med2, stronger effect = lower value 0.994 | locus YDL035C, strain GPR1, stronger effect = lower value 1.03 | locus YDL040C, strain nat1, stronger effect = lower value 0.98 | locus YDL074C, strain BRE1, stronger effect = lower value 1.03 | locus YDL101C, strain DUN1, stronger effect = lower value 1.02 | locus YDL185W, strain tfp1, stronger effect = lower value 0.999 | locus YDL192W, strain arf1, stronger effect = lower value 1 | locus YDR001C, strain nth1, stronger effect = lower value 1 | locus YDR069C, strain doa4, stronger effect = lower value 1.01 | locus YDR101C, strain arx1, stronger effect = lower value 0.984 | locus YDR137W, strain rgp1, stronger effect = lower value 0.976 | locus YDR150W, strain NUM1, stronger effect = lower value 1.01 | locus YDR159W, strain sac3, stronger effect = lower value 0.99 | locus YDR162C, strain NBP2, stronger effect = lower value 1.03 | locus YDR195W, strain ref2 0.972 | locus YDR297W, strain sur2, stronger effect = lower value 1.01 | locus YDR318W, strain mcm21, stronger effect = lower value 1 | locus YDR334W, strain swr1, stronger effect = lower value 1 | locus YDR335W, strain msn5, stronger effect = lower value 1 | locus YDR388W, stronger effect = lower value 0.993 | locus YDR392W, strain spt3, stronger effect = lower value 0.976 | locus YDR502C, strain sam2, stronger effect = lower value 1 | locus YEL003W, strain gim4, stronger effect = lower value 1.01 | locus YEL037C, strain rad23, stronger effect = lower value 0.992 | locus YEL061C, strain CIN8 (second series), stronger effect = lower value 1 | locus YEL061C, strain CIN8, stronger effect = lower value 1 | locus YER015W, strain faa2, stronger effect = lower value 1 | locus YER016W, strain bim1, stronger effect = lower value 0.996 | locus YER110C, stronger effect = lower value 0.994 | locus YER111C, strain swi4, stronger effect = lower value 1.01 | locus YER155C, strain BEM2 (second series), stronger effect = lower value 0.996 | locus YER155C, strain BEM2, stronger effect = lower value 1 | locus YER167W, strain BCK2, stronger effect = lower value 1.02 | locus YFR010W, strain ubp6, stronger effect = lower value 1 | locus YGL078C, strain dbp3, stronger effect = lower value 1 | locus YGL086W, strain mad1, stronger effect = lower value 1 | locus YGL167C, strain pmr1, stronger effect = lower value 1 | locus YGL173C, strain kem1, stronger effect = lower value 1 | locus YGL227W, strain vid30, stronger effect = lower value 0.999 | locus YGL240W, strain doc1, stronger effect = lower value 0.98 | locus YGL248W, strain PDE1, stronger effect = lower value 1.01 | locus YGL253W, strain hxk2, stronger effect = lower value 1.01 | locus YGR078C, strain PAC10, stronger effect = lower value 1.03 | locus YGR135W, strain pre9, stronger effect = lower value 0.997 | locus YGR229C, strain SMI1, stronger effect = lower value 1.04 | locus YGR252W, strain gcn5, stronger effect = lower value 0.995 | locus YHR013C, strain ard1, stronger effect = lower value 0.995 | locus YHR027C, strain rpn1, stronger effect = lower value 0.997 | locus YHR030C, strain SLT2, stronger effect = lower value 1.01 and 1 | locus YHR079C, strain IRE1 (second series), stronger effect = lower value 1.02 | locus YHR079C, strain IRE1, stronger effect = lower value 0.988 | locus YHR094C, strain hxt1, stronger effect = lower value 0.995 | locus YHR129C, strain ARP1, stronger effect = lower value 1.01 | locus YHR142W, strain chs7, stronger effect = lower value 1.01 | locus YHR200W, strain rpn10, stronger effect = lower value 1.01 | locus YIL066C, strain RNR3, stronger effect = lower value 1.04 | locus YIL073C, strain SPO22, stronger effect = lower value 1.02 | locus YIL125W, strain kgd1, stronger effect = lower value 1 | locus YIR030C, strain dcg1, stronger effect = lower value 1 | locus YJL092W, strain hpr5, stronger effect = lower value 0.998 | locus YJL095W, strain BCK1 (second series), stronger effect = lower value 1 | locus YJL095W, strain BCK1, stronger effect = lower value 1.03 and 1.04 | locus YJL115W, strain asf1, stronger effect = lower value 1 | locus YJL129C, strain trk1, stronger effect = lower value 1.01 | locus YJL134W, strain LCB3, stronger effect = lower value 1.01 | locus YJL154C, strain vps35, stronger effect = lower value 0.994 | locus YJL164C, strain tpk1, stronger effect = lower value 1.01 | locus YJL166W, strain qcr8, stronger effect = lower value 1 | locus YJL168C, strain set2, stronger effect = lower value 1 | locus YJL187C, strain SWE1 (second series), stronger effect = lower value 1.02 | locus YJL187C, strain SWE1, stronger effect = lower value 1.02 | locus YJR043C, strain POL32, stronger effect = lower value 1.02 | locus YJR066W, strain TOR1, stronger effect = lower value 0.93 | locus YKL009W, strain mrt4, stronger effect = lower value 0.995 | locus YKL068W, stronger effect = lower value 0.993 | locus YKL085W, strain MDH1 (second series), stronger effect = lower value 1.01 | locus YKL085W, strain MDH1, stronger effect = lower value 1.01 | locus YKL160W, strain elf1, stronger effect = lower value 1 | locus YKR001C, strain vps1, stronger effect = lower value 0.985 | locus YKR026C, strain gcn3, stronger effect = lower value 0.989 | locus YKR091W, strain srl3, stronger effect = lower value 0.997 | locus YLL001W, strain dnm1, stronger effect = lower value 1 | locus YLL026W, stronger effect = lower value 0.994 | locus YLL041C, strain sdh2, stronger effect = lower value 0.994 | locus YLR027C, strain aat2, stronger effect = lower value 1.01 | locus YLR039C, strain RIC1, stronger effect = lower value 1.01 | locus YLR058C, strain SHM2, stronger effect = lower value 1.01 | locus YLR102C, strain apc9, stronger effect = lower value 0.992 | locus YLR113W, strain HOG1, stronger effect = lower value 1.02 | locus YLR221C, strain rsa3, stronger effect = lower value 0.996 | locus YLR258W, strain gsy2, stronger effect = lower value 0.998 | locus YLR262C, strain YPT6, stronger effect = lower value 1.05 | locus YLR268W, strain sec22, stronger effect = lower value 1 | locus YLR320W, strain mms22, stronger effect = lower value 0.996 | locus YLR330W, strain CHS5, stronger effect = lower value 1.01 | locus YLR342W, strain FKS1 (second series), stronger effect = lower value 1.02 | locus YLR342W, strain FKS1, stronger effect = lower value 1.03 | locus YLR357W, strain rsc2, stronger effect = lower value 0.999 | locus YLR370C, strain arc18, stronger effect = lower value 0.991 | locus YLR371W, strain rom2, stronger effect = lower value 0.99 | locus YLR384C, strain iki3, stronger effect = lower value 0.985 | locus YLR418C, strain cdc73, stronger effect = lower value 0.99 | locus YML016C, strain PPZ1, stronger effect = lower value 1.01 | locus YML032C, strain rad52, stronger effect = lower value 0.998 | locus YML120C, strain ndi1, stronger effect = lower value 0.996 | locus YML124C, strain tub3, stronger effect = lower value 0.996 | locus YMR058W, strain fet3, stronger effect = lower value 1 | locus YMR078C, strain ctf18, stronger effect = lower value 1.01 | locus YMR125W, strain sto1, stronger effect = lower value 0.983 | locus YMR129W, stronger effect = lower value 0.998 | locus YMR205C, strain PFK2, stronger effect = lower value 1.04 | locus YMR223W, strain ubp8, stronger effect = lower value 0.998 | locus YMR231W, strain pep5, stronger effect = lower value 0.969 | locus YMR307W, strain GAS1, stronger effect = lower value 1.1 | locus YNL067W, strain RPL9B, stronger effect = lower value 1.02 | locus YNL071W, strain lat1, stronger effect = lower value 1 | locus YNL153C, strain GIM3, stronger effect = lower value 1.03 | locus YNL183C, strain NPR1, stronger effect = lower value 0.973 | locus YNL209W, strain ssb2, stronger effect = lower value 1.02 | locus YNL233W, strain BNI4, stronger effect = lower value 1.03 | locus YNL248C, strain rpa49, stronger effect = lower value 0.996 | locus YNL250W, strain rad50, stronger effect = lower value 1.01 | locus YNL271C, strain bni1, stronger effect = lower value 1 | locus YNL298W, strain CLA4, stronger effect = lower value 0.988 | locus YNL307C, strain MCK1, stronger effect = lower value 0.992 | locus YNL322C, strain KRE1 (second series), stronger effect = lower value 0.983 | locus YNR049C, strain mso1, stronger effect = lower value 0.991 | locus YNR052C, strain pop2, stronger effect = lower value 0.993 | locus YOL012C, strain htz1 0.787 | locus YOL147C, strain pex11, stronger effect = lower value 0.99 | locus YOR001W, strain rrp6, stronger effect = lower value 1.01 | locus YOR061W, strain CKA2, stronger effect = lower value 1.01 | locus YOR069W, strain VPS5, stronger effect = lower value 1 | locus YOR070C, strain gyp1, stronger effect = lower value 1 | locus YOR080W, strain dia2, stronger effect = lower value 0.996 | locus YOR083W, strain WHI5, stronger effect = lower value 1.01 | locus YOR106W, strain vam3, stronger effect = lower value 1.01 | locus YOR136W, strain idh2, stronger effect = lower value 1 | locus YOR144C, strain elg1, stronger effect = lower value 0.996 | locus YOR184W, strain ser1, stronger effect = lower value 1 | locus YOR231W, strain MKK1, stronger effect = lower value 0.978 | locus YOR265W, strain rbl2, stronger effect = lower value 1 | locus YOR270C, strain vph1, stronger effect = lower value 1.06 | locus YOR290C, strain snf2, stronger effect = lower value 0.995 | locus YOR316C, strain cot1, stronger effect = lower value 0.989 | locus YPL051W, strain arl3, stronger effect = lower value 1.01 | locus YPL055C, strain LGE1, stronger effect = lower value 1.04 | locus YPL078C, strain atp4, stronger effect = lower value 1.01 | locus YPL106C, strain sse1, stronger effect = lower value 1.01 | locus YPL240C, strain hsp82, stronger effect = lower value 0.995 | locus YPL256C, strain CLN2, stronger effect = lower value 0.996 | locus YPR119W, strain clb2, stronger effect = lower value 1 | locus YPR141C, strain kar3, stronger effect = lower value 0.998 | locus YPR163C, strain tif3, stronger effect = lower value 1 | locus YPR167C, strain met16, stronger effect = lower value 0.999 | strain wtn01, stronger effect = lower value 0.99
